# Measured values from PubChem BioAssay (NCATS).
# Several values for one entry are separate records, joined by “and”; a condition that tells them apart may be missing. Identical values can stand only once. Results filed as inconclusive are left out. Activity calls are given as the source filed them. Calls come from the whole dose curve; as a rule, active = well fitted curve in the direction sought with a large enough effect; inconclusive = small, poorly fitted or top-dose-only effect, or another doubt; inactive = no such curve, though single readings can be large or run the other way.
# Experiment: qHTS Assay for Identifying Gametocytocidal Compounds (AID 743244);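 note: actives lower the fluorescent signal which means gametocytes are killed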
# Conditions: P. falciparum 3D7 stage III-V gametocytes, alamarBlue, 72 h; max response: active compounds read low
# How it was run: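 Late gametocytes (III–V), P. falciparum 3D7; 72 h drug, then 24 h alamarBlue; resazurin reduction read by fluorescence.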
# % is set by controls: 0 for no effect and ±100 for the full control effect.
row,SMILES,max response
1,CCCOC(=O)c1ccccc1,-2.44% (inactive)
2,C[C@H]1O[C@@H](n2cc(F)c(=O)[nH]c2=O)[C@H](O)[C@@H]1O,0.485% (inactive)
3,Cc1c(Cl)cccc1Nc1ccccc1C(=O)O,-7.91% (inactive)
4,CCOC(=O)[C@H](CCc1ccccc1)N[C@@H](C)C(=O)N1C(=O)N(C)C[C@H]1C(=O)O,6.96% (inactive)
5,Cn1cc[nH]c1=S,-4.61% (inactive)
6,COc1cc(C(=O)N2CCOCC2)cc(OC)c1OC,-5.92% (inactive) and 13.8% (inactive)
7,COc1ccc2c(c1)C(=O)N(CCc1ccc(S(=O)(=O)NC(=O)NC3CCCCC3)cc1)C(=O)C2(C)C,22.2% (inactive)
8,CC(C)(C)C(=O)NCCCC(=O)O,2.51% (inactive)
9,CN(N=O)C(=O)N[C@@H]1[C@@H](O)[C@H](O)[C@@H](CO)O[C@@H]1O,5.26% (inactive)
10,O=C(CCCN1CCN(c2ccccn2)CC1)c1ccc(F)cc1,11.2% (inactive)
11,CC[C@@]1(c2ccccc2)NC(=O)N(C)C1=O,7.9% (inactive)
12,CC(C)(O)c1ccccc1CC[C@@H](SCC1(CC(=O)O)CC1)c1cccc(/C=C/c2ccc3ccc(Cl)cc3n2)c1,-7.08% (inactive)
13,CN1[C@@H]2CC[C@H]1CC(OC(=O)C(O)c1ccccc1)C2 (stereo partly drawn),-8.53% (inactive) and 3.5% (inactive) and -4.14% (inactive)
14,[O-][n+]1cccc(CO)c1,-4.23% (inactive)
15,Oc1ccc(C(O)CNCCCCCCNCC(O)c2ccc(O)c(O)c2)cc1O (stereo not drawn),-5.82% (inactive)
16,CCCCc1ncc(/C=C(\Cc2cccs2)C(=O)O)n1Cc1ccc(C(=O)O)cc1,-3.3% (inactive)
17,C/C(=C(\CCOP(=O)(O)O)SC(=O)c1ccccc1)N(C=O)Cc1cnc(C)nc1N,7.95% (inactive)
18,C[C@@H](O)[C@H](N)C(=O)O,6.39% (inactive)
19,NC(=O)NNc1ccccc1,5.12% (inactive) and -3.42% (inactive)

row,SMILES,max response
1,CN(C)CCCO[C@@H]1[C@H]2OC(C)(C)O[C@H]2O[C@@H]1C(O)CO (stereo partly drawn),-6.36% (inactive)
2,O=C1Nc2ccc(Cl)cc2[C@@](C#CC2CC2)(C(F)(F)F)O1,-21.2% (inactive)
3,Cc1cccc(C)c1NC(=O)CN(CC(=O)O)CC(=O)O,-6.34% (inactive)
4,CN1CCOC(c2ccccc2)c2ccccc2C1 (stereo not drawn),-7.73% (inactive)
5,OC[C@H]1O[C@@H](O[C@@H]2[C@@H](CO)O[C@](O)(CO)[C@H]2O)[C@H](O)[C@@H](O)[C@H]1O,-3.99% (inactive)
6,Nc1ccc(S(=O)(=O)Nc2ccccc2)cc1,-2.25% (inactive)
7,CN1CCC[C@@H]1Cc1c[nH]c2ccc(CCS(=O)(=O)c3ccccc3)cc12,-0.49% (inactive)
8,OCC(CO)N[C@H]1C[C@](O)(CO)[C@@H](O)[C@H](O)[C@H]1O,7.19% (inactive)
9,O=C(Oc1ccccc1C(=O)O)c1ccccc1O,-1.86% (inactive)
10,Cc1cc(C(C#N)c2ccc(Cl)cc2)c(Cl)cc1NC(=O)c1cc(I)cc(I)c1O (stereo not drawn),0.496% (inactive)
11,CC(=O)CCC(=O)O,13.5% (inactive)
12,COc1cc2[nH]c(=O)[nH]c(=O)c2cc1OC,5.15% (inactive)
13,O=C(O)CC(O)C(=O)O (stereo not drawn),-0.517% (inactive)
14,CC(=O)Nc1ccc(/C=N/NC(N)=S)cc1,-6.31% (inactive) and 5.4% (inactive)
15,COc1cc(C)c(Cc2cnc(N)nc2N)cc1OC,-2.96% (inactive)
16,Cc1cc(O)cc2c1O[C@](C)(CCC[C@H](C)CCC[C@H](C)CCCC(C)C)CC2,-2.34% (inactive) and 0.0933% (inactive)
17,NC(=O)NC(=O)Cc1ccccc1,3.39% (inactive)
18,CC(COc1ccccc1)NC(C)C(O)c1ccc(O)cc1 (stereo not drawn),25.2% (inactive)
19,CC1CC(OC(=O)C(O)c2ccccc2)CC(C)(C)N1C (stereo not drawn),12.1% (inactive) and 4.11% (inactive)
